GPR151 ag: activators of human GPR151 | activation, % at 11.2 µM | 650,000 compounds, 1% hits | AID 1508602 | Q8TDV0 | PathHunter beta-arrestin GPR151 cells, luminescence; in the data active = activation above about 4.9%;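 note: 0% = median of compound wells and 100% = cells with positive control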
MITF inh: inhibitors of human MITF; 650,000 compounds, 0.91% hits; AlphaScreen MITF homodimerization, bead proximity signal; O75030; inhibition, % at 2.6 µM; AID 1259374; in the data active = inhibition above about 50%;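 note: 0% = vehicle wells with protein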
FBW7 activator: human FBW7 E3 ligase activation, primary screen; Q969H0; AlphaScreen FBW7–phospho-cyclin E peptide binding, activator screen; normalized activity (activation), % at 26.1 µM; 650,000 compounds, 0.13% hits; AID 1259310; in the data active = normalized activity above about 1.9%;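 note: purified mutant Fbw7 with reduced substrate affinity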
Target sequence (Q969H0 whole entry, looked up): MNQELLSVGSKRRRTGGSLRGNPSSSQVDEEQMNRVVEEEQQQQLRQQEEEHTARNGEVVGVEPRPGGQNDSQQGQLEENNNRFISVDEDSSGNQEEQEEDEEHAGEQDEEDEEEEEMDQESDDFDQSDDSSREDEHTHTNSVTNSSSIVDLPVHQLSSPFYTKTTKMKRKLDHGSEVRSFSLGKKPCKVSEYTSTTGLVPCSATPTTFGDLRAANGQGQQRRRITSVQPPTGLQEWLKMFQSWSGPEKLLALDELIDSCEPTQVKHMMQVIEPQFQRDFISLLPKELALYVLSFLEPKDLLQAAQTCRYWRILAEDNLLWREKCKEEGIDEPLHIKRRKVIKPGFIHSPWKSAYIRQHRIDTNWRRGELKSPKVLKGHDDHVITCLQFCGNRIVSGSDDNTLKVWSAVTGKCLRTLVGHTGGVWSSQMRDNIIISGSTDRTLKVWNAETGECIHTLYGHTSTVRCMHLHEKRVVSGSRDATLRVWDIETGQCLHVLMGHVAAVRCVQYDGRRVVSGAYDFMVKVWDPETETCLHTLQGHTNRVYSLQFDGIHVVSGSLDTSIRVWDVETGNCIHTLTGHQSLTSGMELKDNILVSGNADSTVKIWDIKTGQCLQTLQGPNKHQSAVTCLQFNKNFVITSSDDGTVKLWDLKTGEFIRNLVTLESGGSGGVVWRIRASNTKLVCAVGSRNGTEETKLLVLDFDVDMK
TEAD-YAP block: TEAD-YAP interaction inhibition; inhibition, % at 9.12 µM; 640,000 compounds, 1.4% hits; HEK-TIYL cells, TEAD-Gal4/YAP UAS-luciferase luminescence; in the data active = inhibition above about 32%;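 note: 0% = median of test compound wells and 100% = reference inhibitor wells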
Numbers without * were called inactive; ! = not confirmed by another sample. Only some compounds are listed: those with a hit (about 3.4% of all), similar ones and a draw of the others.

For COCCCn1c(-c2ccc(OC)cc2)cn2c3c(=O)n(C)c(=O)n(C)c3nc12 the results were GPR151 ag -1, MITF inh 12, FBW7 activator 0 and TEAD-YAP block -1.
CC1(c2ccccc2Cl)NC(=O)N(Cc2ccccc2C#N)C1=O (centres undefined) was read as GPR151 ag 3, MITF inh -17, FBW7 activator 0 and TEAD-YAP block 11.
COc1ccc(-c2nc(NCCN(C(C)C)C(C)C)c3ncn(-c4ccsc4)c3n2)cc1 was read as GPR151 ag -1, MITF inh -8, FBW7 activator 0 and TEAD-YAP block 7.
For COc1ccc(C2=NN3C(C2)c2cc(OC)ccc2OC3c2cccc([N+](=O)[O-])c2)cc1 (centres undefined) the results were GPR151 ag 2, MITF inh -2, FBW7 activator 0 and TEAD-YAP block -40.
`Cc1ccc(S(=O)(=O)Nc2ccccc2C(=O)Nc2nc(-c3ccc(Cl)cc3)cs2)cc1` gave GPR151 ag 1, MITF inh 2, FBW7 activator 0 and TEAD-YAP block 53*.
Screening Oc1ccc(CCNc2ccnc(Nc3cnccn3)n2)cc1 returned GPR151 ag 0, MITF inh 12, FBW7 activator 0 and TEAD-YAP block 4.
`Cc1cc(C)n(CCNC2CCN(c3cccc(NC(=O)C4CC4)c3)CC2)n1` gave GPR151 ag -1, MITF inh -4, FBW7 activator 0 and TEAD-YAP block -13.
For COc1ccccc1NC(=O)Nc1c(SC)nsc1SC the results were GPR151 ag -1, MITF inh 8, FBW7 activator 0 and TEAD-YAP block 37*.
O=C(CCCN1CC=C(n2c(=O)[nH]c3ccccc32)CC1)c1ccc(F)cc1 was read as GPR151 ag -1, MITF inh 0, FBW7 activator 1.9*! and TEAD-YAP block -4.
For CCC(=O)Nc1ccc2nc(SCC(=O)N3CCN(c4ccccc4)CC3)sc2c1 the results were GPR151 ag 3, MITF inh 5, FBW7 activator 0 and TEAD-YAP block 45*.
For Oc1ccc(C2NN=C(Cc3ccccc3)S2)c(O)c1 (centres undefined) the results were GPR151 ag 0, MITF inh 102*, FBW7 activator 0 and TEAD-YAP block 8.
Screening CCOc1ccc2[nH]c(=O)c(C(c3nnnn3C(C)(C)C)N3CCCC3)cc2c1 (centres undefined) returned GPR151 ag 1, MITF inh 3, FBW7 activator 0 and TEAD-YAP block 9.
Screening Cc1ccc2c(c1)CN(CCNC(=O)CCc1ccco1)CC(C)O2 (centres undefined) returned GPR151 ag 1, MITF inh 13, FBW7 activator 0 and TEAD-YAP block 0.
Screening Cc1ccc(OC(=O)c2nc(S(C)(=O)=O)ncc2Cl)cc1C returned GPR151 ag -1, MITF inh 9, FBW7 activator 0 and TEAD-YAP block 48*.
Cn1c(Nc2nc(NC3CC3)c3ncn(-c4ccsc4)c3n2)nc2ccccc21 was read as GPR151 ag -1, MITF inh 9, FBW7 activator 0 and TEAD-YAP block 59*.
For COC(=O)c1ccc(NC(=O)C2CCCN(S(=O)(=O)c3ccc(F)cc3)C2)cc1 (centres undefined) the results were GPR151 ag 1, MITF inh -7, FBW7 activator 0 and TEAD-YAP block 15.
`O=C(Nc1ccc2nn(-c3ccccc3)nc2c1)C(Cl)(Cl)Cl` gave GPR151 ag -2, MITF inh -1, FBW7 activator 0 and TEAD-YAP block -11.
`CCOc1ccccc1NC(=O)c1cc(S(=O)(=O)N2CCN(c3cccc(C)c3C)CC2)ccc1F` gave GPR151 ag -1, MITF inh 14, FBW7 activator 0 and TEAD-YAP block 6.
COc1cccc(CN(CCCN(C)C)C(=O)Nc2ccc(-c3cn[nH]c3)cc2)c1 was read as GPR151 ag -1, MITF inh 62*, FBW7 activator 0 and TEAD-YAP block 1.
For Cc1ccc(Sc2cc(C(=O)NC3CCC(C)CC3)c3ccccc3n2)cc1 (centres undefined) the results were GPR151 ag 0, MITF inh 4, FBW7 activator 0 and TEAD-YAP block -3.
Cc1ccccc1CSCC(=O)N/N=C/c1cccc([N+](=O)[O-])c1 was read as GPR151 ag -1, MITF inh 14, FBW7 activator 0 and TEAD-YAP block 9.
CCCCOc1ccccc1C1CC(=O)NC2=C1C(=O)CCC2 (centres undefined) was read as GPR151 ag 0, MITF inh 2, FBW7 activator 0 and TEAD-YAP block 57*.
`COc1ccc(C2CC(=O)C3=C(C2)NC(C)=C(C(=O)OC(C)C)C3c2ccc(SC)cc2)cc1OC` (centres undefined) gave GPR151 ag 0, MITF inh -1, FBW7 activator 0 and TEAD-YAP block 14.
NCCOc1ccc(C(=O)Nc2ccc3[nH]ncc3c2)cn1 was read as GPR151 ag 3, MITF inh 23, FBW7 activator 0 and TEAD-YAP block 54*.
Screening NC(=O)c1ccc(NC(=O)CN2CCc3ccccc3C2)cc1 returned GPR151 ag 0, MITF inh 3, FBW7 activator 0 and TEAD-YAP block -6.
Screening COc1cccc(OCC(=O)NCCCS(=O)(=O)N2CCN(c3ccccn3)CC2)c1 returned GPR151 ag 1, MITF inh -1, FBW7 activator 0 and TEAD-YAP block 7.
O=C(CCl)N(Cc1cccs1)c1ccc2c(c1)OCCO2 was read as GPR151 ag -1, MITF inh 3, FBW7 activator 0 and TEAD-YAP block 37*.
For c1cncc(-c2csc(Nc3ccnc(Nc4ccc(N5CCOCC5)cc4)c3)n2)c1 the results were GPR151 ag 2, MITF inh -3, FBW7 activator 0 and TEAD-YAP block 33*.
Screening O=C(/C=C/c1ccc2c(c1)OCO2)NCCSC1CCCCC1 returned GPR151 ag 5, MITF inh 19, FBW7 activator 1 and TEAD-YAP block -5.
For Cc1cc(C(=O)NN)c2ccccc2n1 the results were GPR151 ag 0, MITF inh -2, FBW7 activator 0 and TEAD-YAP block 44*.
N#Cc1ccc(Cn2cc([N+](=O)[O-])cn2)cc1 was read as GPR151 ag 1, MITF inh 9, FBW7 activator 0 and TEAD-YAP block 4.
COCCCN1C(=O)c2[nH]nc(-c3ccccc3O)c2C1c1ccc(Cl)cc1 (centres undefined) was read as GPR151 ag 0, MITF inh 0, FBW7 activator 0 and TEAD-YAP block 12.
N#CC1=C(N)Oc2n[nH]c(-c3ccccc3)c2C1c1ccoc1 (centres undefined) was read as GPR151 ag 0, MITF inh -5, FBW7 activator 0 and TEAD-YAP block 2.
Screening O=C(Nc1ccc(Oc2ccc([N+](=O)[O-])c3cnccc23)cc1)c1ccco1 returned GPR151 ag -2, MITF inh 19, FBW7 activator 0 and TEAD-YAP block 39*.
CN1CCN(c2ccc(-c3nc(NCc4cccc(C(F)(F)F)c4)c4ncn(CCN5CCCC5=O)c4n3)cc2)CC1 was read as GPR151 ag -1, MITF inh 0, FBW7 activator 0 and TEAD-YAP block 1.
O=c1c(Cl)c(Cl)cnn1-c1ccc(Cl)cc1 was read as GPR151 ag -1, MITF inh 11, FBW7 activator 1 and TEAD-YAP block 82*.

From PubChem BioAssay
